Only some compounds are listed: those with a hit (about 2.5% of all), similar ones and a draw of the others.
MBD2 inh: MBD2-methylated oligo binding inhibition; inhibition, % at 4.4 µM; Q9UBB5; AID 686964; TR-FRET, MBD2 binding to methylated oligonucleotide; 370,000 compounds, 0.31% hits; in the data active means inhibition above about 13%
UHRF1 MBD2 ctr: human UHRF1 methylated DNA binding inhibitors; Q96T88; UHRF1 binding to methylated oligo, TR-FRET; inhibition, % at 4.4 µM; 370,000 compounds, 0.75% hits; AID 687016; in the data active means inhibition above about 21%;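 further: UHRF1 SRA domain binding a hemimethylated CpG hairpin DNA probe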
Target sequence (Q96T88 whole entry, looked up, the tested form may be a part): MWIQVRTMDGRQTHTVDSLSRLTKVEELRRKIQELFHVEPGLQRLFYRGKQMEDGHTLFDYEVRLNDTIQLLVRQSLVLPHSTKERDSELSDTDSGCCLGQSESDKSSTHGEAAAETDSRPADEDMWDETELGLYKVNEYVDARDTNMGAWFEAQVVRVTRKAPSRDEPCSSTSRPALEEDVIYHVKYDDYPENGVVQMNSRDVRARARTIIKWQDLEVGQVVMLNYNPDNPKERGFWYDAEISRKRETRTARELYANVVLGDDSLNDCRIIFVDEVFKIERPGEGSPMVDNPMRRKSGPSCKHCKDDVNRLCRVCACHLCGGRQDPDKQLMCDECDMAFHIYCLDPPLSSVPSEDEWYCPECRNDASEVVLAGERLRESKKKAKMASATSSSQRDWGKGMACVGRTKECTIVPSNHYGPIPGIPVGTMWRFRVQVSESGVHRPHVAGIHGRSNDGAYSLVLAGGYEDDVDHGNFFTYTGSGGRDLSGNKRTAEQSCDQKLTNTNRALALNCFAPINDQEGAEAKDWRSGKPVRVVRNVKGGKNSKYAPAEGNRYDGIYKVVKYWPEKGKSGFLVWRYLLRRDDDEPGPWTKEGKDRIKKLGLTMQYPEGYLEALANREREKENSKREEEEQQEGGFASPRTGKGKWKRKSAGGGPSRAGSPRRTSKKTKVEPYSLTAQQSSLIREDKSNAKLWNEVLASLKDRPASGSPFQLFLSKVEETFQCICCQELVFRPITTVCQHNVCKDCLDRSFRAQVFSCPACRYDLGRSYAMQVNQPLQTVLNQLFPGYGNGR
PRMT1 inh: PRMT1 (human) inhibition, primary screen; Q99873; recombinant PRMT1, activity-based probe fluorescence polarization; inhibition, % at 2.79 µM; 370,000 compounds, 1.3% hits;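 active means inhibition above about 21% made by adding two undisclosed values, limit read from the data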
LEDGF integ inh: blocks HIV-1 LEDGF/p75-dependent DNA integration | 370,000 compounds, 0.64% hits | TR-FRET IN-LEDGF/p75 DNA integration, Eu/Cy5 | inhibition, % at 3.7 µM | AID 743269;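 active means inhibition above the screen-wide mean plus 3 SD, cut at about 13% in these data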;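 further: signal is the Cy5 over europium emission ratio at 671 and 618 nm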
PRMT1 confirm: PRMT1 (human) inhibition, FP confirmation; AID 687036; shares compounds with PRMT1 inh; inhibition, % at 2.79 µM; recombinant His-PRMT1, activity-based probe fluorescence polarization; 3,300 compounds, 42% hits;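 active means mean inhibition across replicates above the hit cutoff derived for the earlier primary screen, cut at about 22% in these data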
UHRF1 DNA bind: inhibits human UHRF1 binding to methylated oligonucleotide, MBD2 counter-screen; shares compounds with MBD2 inh; inhibition, % at 4.4 µM; TR-FRET; 1,000 compounds, 25% hits; in the data active means inhibition above about 21%;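 further: UHRF1 SRA domain binding a labeled hemimethylated CpG hairpin DNA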
MBD2 confirm: MBD2-DBD methyl-DNA binding inhibition, TR-FRET confirmation. shares compounds with MBD2 inh. TR-FRET MBD2-DBD binding to methylated oligonucleotide. inhibition, % at 4.4 µM. 1,000 compounds, 26% hits. AID 720531
IN multimer act: activates HIV-1 integrase multimerization in LEDGF counter-screen. shares compounds with LEDGF integ inh. TR-FRET HIV-1 integrase multimerization, biochemical. activation, % at 7.7 µM. 2,000 compounds, 17% hits. AID 1053131; in the data active means activation above about 8.9%
TRFRET interf: counter-screen for LEDGF/p75 integration inhibitors: TR-FRET optical interference; TR-FRET optical interference counterscreen, HIV-1 IN multimerization; 2,000 tested, under 10 active; inhibition, % at 7.7 µM; shares compounds with LEDGF integ inh; AID 1053135;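 active means inhibition above the mean over all tested compounds plus 3 SD, which no compound reached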
IN-LEDGF confirm: confirmation of HIV-1 LEDGF/p75-dependent integration inhibitors; shares compounds with LEDGF integ inh; TR-FRET LEDGF/p75-dependent HIV-1 integration, biochemical; inhibition, % at 3.7 µM; 2,000 compounds, 36% hits
A number is an active result; – = inactive; · = no result shown. Unless noted, no stated cut-off is given here; in the data, active means inhibition above about 14%; inactive means the rest.

SMILES	MBD2 inh	UHRF1 MBD2 ctr	PRMT1 inh	LEDGF integ inh	UHRF1 DNA bind	MBD2 confirm	others
C=CCn1c(O)c(C(CC)=Nc2ccc3c(c2)CCC3)c(=O)[nH]c1=O	–	–	–	–	·	·
S=C(NCCc1ccccc1)N1Cc2ccccc2-n2nncc2C1	–	–	–	–	·	·
C[C@H](NC(=O)OCc1ccccc1)[P+](=O)O	14.4	–	–	–	–	–
COc1cc2c(cc1O)C[C@H]1c3c(cc(O)c(OC)c3-2)CCN1C	–	–	–	–	·	·
O=[N+]([O-])c1ccc(N2CCOCC2)c2c1no[n+]2[O-]	–	–	26.7	13.7	·	·	PRMT1 confirm=–;IN multimer act=–;TRFRET interf=–;IN-LEDGF confirm=–
CCCCNC(=O)Nc1ccc(C(O)(C(=O)OCC)C(F)(F)F)cc1 (stereo not drawn)	–	–	–	–	·	·
C#C[C@]1(O)CCC2C3C(=O)C=C4C(Cl)=CCC[C@]4(C)C3CC[C@@]21C (stereo partly drawn)	–	–	–	–	·	·
CC12CCC(=O)C=C1CC(O)C1C2CCC2(C)C1CCC2(C)O (stereo not drawn)	–	–	–	–	·	·
Cc1ccc(-c2cc(-c3ccccc3)cc(-c3ccccc3)[n+]2-c2ccccc2)cc1	–	–	–	–	·	·
NN=C1C(Cl)=C(Cl)C(Cl)=C1Cl	–	40.3	25.5	22.4	·	·	PRMT1 confirm=–;IN multimer act=–;TRFRET interf=–;IN-LEDGF confirm=–
CCc1ccc(N2C(=O)NC(=O)/C(=C\C=C\c3ccco3)C2=O)cc1	–	–	27.5	34.9	·	·	PRMT1 confirm=–;IN multimer act=–;TRFRET interf=–;IN-LEDGF confirm=39.7
O=C(CSC1c2ccccc2-c2ccccc21)N/N=C/c1ccccc1O	–	–	–	–	·	·
CN(C)[C@@H]1C(=O)C(C(N)=O)=C(O)[C@@]2(O)C(=O)C3=C(O)c4c(O)ccc(Cl)c4[C@@](C)(O)C3C[C@@H]12 (stereo partly drawn)	–	–	27.0	27.7	·	·	PRMT1 confirm=–;IN multimer act=13.8;TRFRET interf=–;IN-LEDGF confirm=28.1
CC(=O)N1Cc2cnnn2-c2ccccc2C1(C#N)Cc1ccccc1 (stereo not drawn)	29.2	–	–	–	–	–
CC12CN3CCN(CC(C3)/C1=N/NC(N)=O)C2	–	–	–	–	·	·
COc1ccc(-n2nnnc2C(c2cccc3ccccc23)N2CCC3(CC2)C(=O)NCN3c2ccccc2)cc1 (stereo not drawn)	–	–	–	–	·	·
CCCCN1C(=O)/C(=C/C=C/c2ccco2)C(=O)NC1=S	28.9	83.0	39.3	56.3	47.6	19.3	PRMT1 confirm=43.7;IN multimer act=–;TRFRET interf=–;IN-LEDGF confirm=73.5
C#C[C@]1(O)CCC2C3CCC4=C/C(=N/OCC(=O)NC(C)C(=O)NC(CCSC)C(=O)O)CC[C@]4(C)C3CC[C@@]21C (stereo partly drawn)	44.4	–	–	–	–	–
COCCCn1c(N)c(C(=O)NCc2ccco2)c2nc3ccccc3nc21	–	–	–	33	·	·	IN multimer act=–;TRFRET interf=–;IN-LEDGF confirm=52
CC(Cc1ccc(O)cc1)NCC(O)c1ccc(O)c(O)c1 (stereo not drawn)	–	–	25.2	35.2	·	·	PRMT1 confirm=–;IN multimer act=10.2;TRFRET interf=–;IN-LEDGF confirm=63.1
CC1=C2[C@@H]3OC(=O)[C@H](C)C3CC[C@@]2(C)C=CC1=O (stereo partly drawn)	–	–	–	–	·	·
CC(C)n1c(=O)c(C=Nc2ccc(S(N)(=O)=O)cc2)c(O)n(Cc2ccco2)c1=O	–	–	–	17	·	·	IN multimer act=–;TRFRET interf=–;IN-LEDGF confirm=–
CC[N+](C)(CC)CCCCOc1ccc2c(c1)C(=O)c1cc(OCCCC[N+](C)(CC)CC)ccc1-2	17	41	–	–	49	31
c1ccc(-c2cc(-c3ccccc3)[n+](-c3ccccc3)c(-c3ccccc3)c2)cc1	13.3	–	–	–	–	39.9
O=[N+]([O-])c1ccc(N2CCOCC2)c2cccnc12	–	–	–	–	·	·

High-throughput results deposited in PubChem by The Scripps Research Institute Molecular Screening Center.
